# Measurements as given in ChEMBL document CHEMBL4513216, “Probing the Open Global Health Chemical Diversity Library for Multistage-Active Starting Points for Next-Generation Antimalarials” (ACS Infect Dis, 2020).
# In all, about 69,000 compounds went through this assay and about 8,600 (12%) showed an effect of 50% or more. Many of the other results were omitted from the sample, so strong results are more common in it than they were.
# System: Plasmodium berghei
# Assay: Screen against P. berghei liver stage (PbLuc), transformed with Luciferase, at 10uM
# Format: functional, HepG2
# Conditions: tested at 10 uM
row,Compound,INHIBITION [%]
1,Cc1ccc(NC2CCN(C(=O)CCn3nc(C)cc3C)CC2)nn1,15.4
2,COCCCNc1nccc(-c2c[nH][nH]c2=O)n1,15.2
3,Cc1nc(C)n(CC2CCCN2CC(=O)NCCc2cccs2)n1 (centres undefined),43.6
4,Cc1ccc2c(n1)N(CC1CC1)CCN(S(=O)(=O)C1CC1)C2,-63.5
5,CNC(=O)NC(C)c1c(F)cccc1Cl (centres undefined),50.8
6,CCc1ccccc1C(=O)N1CCCC1CC(=O)c1cnn(C)c1 (centres undefined),30.6
7,CCc1nc(C2CCCN(C(=O)c3ccc(O)nc3)C2)no1 (centres undefined),43.2
8,CCOCCN1CCN(CC(O)c2ccc(C(F)(F)F)cc2)CC1 (centres undefined),24
9,C(=C\c1ccc(CN2CCCC2)cn1)/c1ccccc1,84.2
10,Nc1nc2c(c3c1C(=O)NC3=O)CCC2,41.9
11,COC(=O)c1ccc(N2CCN(C(=O)C3CC3)C(C)C2)cc1 (centres undefined),31.6
12,CCOc1cc(Cl)ccc1CNC(=O)N(C)CC(C)(C)O,25.2
13,Cc1cncc(C2CCN(Cc3cccn3C)CC2)n1,41.2
14,Cc1cc(N(C)Cc2ncc[nH]2)nc(-c2ccccc2)n1,59.8
15,CN(C)CCOCC1CN(Cc2cccc(F)c2)Cc2nccn2C1 (centres undefined),86.7
16,NC(=O)C(NC1CCN(Cc2ccc(F)cc2)CC1)c1ccccc1 (centres undefined),-106
17,COCCN1CCN(Cc2ccncc2)[C@H]2CS(=O)(=O)C[C@H]21,63.5

row,Compound,INHIBITION [%]
1,CCOCc1cccc(NC(=O)C2COCCO2)c1 (centres undefined),59.3
2,CC(C)CC(C)NCc1cccnc1N1CCN(c2ccccn2)CC1 (centres undefined),9.56
3,COc1cc(C)sc1C(=O)NCCC(=O)N(C)Cc1ccccc1,66.3
4,Cn1cc(CC(=O)N2CCCC(c3ccn[nH]3)C2)cn1 (centres undefined),5.11
5,CCCN1CCC(c2nc3ccc(C)cn3n2)CC1,29.4
6,CCc1cc(N2CCC(n3cc(C(=O)NC4CC4)nn3)CC2)ncn1,89.3
7,CC(C)Nc1cc(N2CCC(n3cc(C4CC4)nn3)CC2)ncn1,24.7
8,CN(C)CCN1C(=O)C[C@@H]2[C@@H]1CCN2S(=O)(=O)c1ccccc1,-71.3
9,Cc1ccc(C(N)=O)c(N2Cc3cnc(C(C)(C)C)nc3C2)n1,17.1
10,COCC1c2c(cnn2CC2CC2)CCN1Cc1cccs1 (centres undefined),-0.912
11,CCS(=O)(=O)CCNC(=O)C1(c2cccc(Cl)c2)CC1,44.8
12,CN1CCO[C@@H]2CN(C(=O)c3ccc4[nH]ccc4c3)CC[C@@H]2C1,43
13,CN(C)c1cccc(C(=O)N2CCCC2c2ncc3c(n2)CCNC3)c1 (centres undefined),-16.7
14,Cc1noc(COCC(=O)Nc2cc(C)c(Br)cn2)n1,-21.8
15,Cn1cc(C(=O)CC2CCCN2C(=O)c2ccncc2F)cn1 (centres undefined),10
16,O=c1[nH]cc(N2CCOCC2)c(=O)[nH]1,-56.8
17,Fc1cccc(Cl)c1CNCc1ccccn1,10.7
